L major viab = reduces viability of Leishmania major promastigotes | resazurin fluorescence viability | inhibition, % at 10 µM | 200,000 tested, 9% active; in the data active = inhibition above about 50%;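 note: promastigotes grown with compound for 44 hours at 28 °C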
CHOP inhibitor = blocks CHOP induction under ER stress; CHO-K1 CHOP-promoter luciferase, tunicamycin-induced, 15-18 h; inhibition, % at 10 µM; 220,000 tested, 3.8% active;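 active = compounds that reduced the stress-induced luciferase reporter signal by more than about 70% of percent inhibition, limit read from the data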
WT yeast gro inh = growth inhibition of WT yeast, mitochondrial fusion screen; inhibition, % at 10 µM; mitochondrial fusion phenotypic screen, WT strain; 190,000 tested, 2.1% active; in the data active = inhibition above about 58%; tested in S. cerevisiae
Arbovirus anti = blocks arbovirus infection; arbovirus infection cell-based antiviral screen; inhibition, % at 10 µM; 200,000 tested, 0.37% active; AID 1251; in the data active = inhibition above about 30%
Hits are given with their value; i = inactive; nt = no result given. Hits are enriched below; roughly 12% of the tested compounds scored in any of these assays.

SMILES	L major viab	CHOP inhibitor	WT yeast gro inh	Arbovirus anti
CCCCCCCCCC[n+]1cccc(C(=O)N(CC)CC)c1	90.5	i	i	i
COc1ccccc1/C=C/C=N/n1c(-c2ccc(C)cc2)n[nH]c1=S	i	i	i	i
O=C(c1ccccc1Oc1ccc(C(F)(F)F)cc1[N+](=O)[O-])N1CCOCC1	i	i	i	i
COc1ccc(OC)c(S(=O)(=O)N2CCC(C(=O)Nc3cccc(C)c3)CC2)c1	99.9	i	i	i
COc1ccc(S(=O)(=O)N2CCN(c3ccccc3)CC2)cc1	i	i	i	i
CCOc1ccc(NC(=S)N=Nc2c(O)[nH]c3ccccc23)cc1	98	i	i	i
Cc1[nH]c2ccccc2c1C(=O)C(=O)N1CCN(C(=O)c2ccco2)CC1	i	i	i	i
Cc1ccc(C(=O)CN2C(=O)c3ccccc3S2(=O)=O)cc1	nt	87	nt	nt
O=C(C[n+]1ccc(C(=O)NCc2ccccc2)cc1)c1ccc(OC(F)F)cc1	i	i	i	i
COc1ccc(CN(C(=O)Cc2cccs2)C(C(=O)NC2CCCC2)c2ccncc2)cc1 (configuration not stated)	56.9	i	i	i
CN1CCN(C(=O)C2=C[C@@H](C3CCCCC3)C[C@@H](OCCCCO)O2)CC1	i	i	i	i
CC(C)(C)C1CCc2onc(C(=O)Nc3ccc(F)cc3F)c2C1 (configuration not stated)	i	i	i	i
Cc1ccc([N+](=O)[O-])cc1-c1ccc(/C=C(\C#N)c2[nH]nc(N)c2C#N)o1	74.6	i	i	i
O=C(CSc1nc2ccccc2[nH]1)Nc1nc(-c2ccc(Br)cc2)cs1	i	77.1	i	i
O=[N+]([O-])c1ccc(N2CCN(CCO)CC2)cc1Sc1nc2ccccc2[nH]1	i	i	i	i
O=C(CC1NC(=O)NC1=O)Nc1ccc(Cl)cc1 (configuration not stated)	i	75	i	i
Cc1cc([N+](=O)[O-])nn1CCCC(=O)Nc1ccc(Cl)cc1Cl	i	i	i	i
CC(=O)Nc1cccc(C(=O)/C=C/c2ccc(F)cc2)c1	100	i	i	i
CCCn1c(=N)c(C(=O)NCc2ccc3c(c2)OCO3)cc2c(=O)n3cccc(C)c3nc21	95.6	i	i	i
c1ccc2c(c1)OCCOCCOCCOCCOCCOc1ccccc1OCCOCCOCCO2	100	i	i	i
CCOC(=O)Cn1nc(-c2ccc(C)cc2)c2ccccc2c1=O	i	i	i	i
COc1cc2cc(CN(CCc3ccccc3C)C(=S)NCCCN3CCOCC3)c(=O)[nH]c2cc1OC	i	i	i	i
O=C(O)C1C2C=CC(C2)C1C(=O)NCc1ccccn1 (configuration not stated)	i	i	i	i
O=C(C[n+]1cn(C(F)F)c2ccccc21)c1ccc(OC(F)F)cc1	i	i	71.0	i
Cc1ccc(N2C(=O)SC(Cc3ccccc3)C2=O)cc1 (configuration not stated)	nt	i	nt	nt
SMILES	L major viab	CHOP inhibitor	WT yeast gro inh	Arbovirus anti
COc1ccc(-c2nc(-c3cccc(C)c3)nc(N3CCN(C)CC3)c2C#N)cc1	86	i	i	i
COc1ccc(OC)c(C(c2nnnn2Cc2ccco2)N2CCN(C)CC2)c1 (configuration not stated)	i	i	i	i
CN(c1cccc(NC(=O)c2cccc([N+](=O)[O-])c2)c1)S(C)(=O)=O	i	i	i	i
Cc1cccc2nc(CSc3nc4ccccc4o3)cn12	64.4	i	i	i
Cc1cc(C)cc(N=c2c([N+](=O)[O-])nn(-c3ccc(Cl)cc3)n2O)c1	95	i	i	i
CC1CCN(Cc2ccc(-c3nnn(CC(=O)Nc4ccccc4Cl)n3)cc2)CC1	64	i	i	i
C=CCSc1nc(N)c(C(=O)Nc2ccccc2)cc1C#N	i	70	i	i
N#Cc1c2n(c(=S)n(-c3ccc(F)cc3)c1=O)CCCCC2	i	i	i	i
CCNC(=S)N1CCN(CC)CC1	i	i	i	i
CNC(=S)N(Cc1ccc(OC)cc1)Cc1cc2ccc(C)cc2[nH]c1=O	i	i	i	i
Cc1ccc(OCc2nnc(SCC(=O)Nc3ccc4c(c3)OCCO4)n2Cc2ccco2)cc1	96	i	i	i
CN(C)c1ccc(C=NCC2COc3ccccc3O2)cc1 (configuration not stated)	i	i	i	i
COc1ccccc1CNC(=O)C(NS(=O)(=O)c1cccc2nsnc12)C(C)C (configuration not stated)	nt	i	nt	nt
NS(=O)(=O)c1ccc(CCNc2ncnc3sccc23)cc1	i	nt	i	i
c1ccc(Nc2ncnc3[nH]ncc23)cc1	nt	i	nt	nt
O=C(Cc1ccccc1)NCC(=O)OCC(=O)c1cccs1	i	i	i	i
Cc1ccc(Nc2nc(CSc3nnc(-c4ccccc4C)n3C)cs2)cc1	i	i	i	i
Cc1nn(-c2ccc(C(=O)O)cc2)c(N)c1-c1ccccc1	i	i	i	i
COc1ccccc1OCC(=O)N(Cc1nc(-c2ccccc2)no1)C1CCCCC1	i	i	61	i
OC1(c2cccc(C(F)(F)F)c2)CCN(Cc2nnnn2Cc2ccccc2)CC1	i	i	i	i
Fc1ccccc1CSCc1nc2ccccc2[nH]1	i	i	i	i
O=C(c1ccco1)N1CCN(C(c2ccc(Cl)cc2)c2nnnn2Cc2ccccc2)CC1 (configuration not stated)	85	i	i	i
O=C(CSc1nc(-c2ccccc2)c(-c2ccccc2)o1)Nc1nncs1	i	72	i	i
CC(C)(C)C(=O)N/C(N)=N/c1nc2ccccc2o1	nt	i	nt	nt
CCOc1c(OC(C)=O)ccc(/C=C/c2ccc3cccc(OC(C)=O)c3n2)c1[N+](=O)[O-]	i	i	65.0	i
SMILES	L major viab	CHOP inhibitor	WT yeast gro inh	Arbovirus anti
O=C(NC1CCCCCC1)c1cc2n(n1)C(C(F)(F)F)CC(c1ccco1)N2 (configuration not stated)	i	74.1	i	i
O=C(Nc1ccc(Cl)c([N+](=O)[O-])c1)c1cnccn1	83	i	i	i
Cc1nc(NC(=O)/C=C/c2ccccc2)sc1C(=O)Nc1ccc(Cl)cc1	i	88	i	i
OCCN1CCN(CCCN2c3ccccc3Sc3ccc(C(F)(F)F)cc32)CC1	87	i	i	i
COc1ccc(-n2cc(CNCCCn3ccnc3)c(-c3cccc(F)c3)n2)cc1	100.3	i	i	i
O=S(=O)(c1cccc2nsnc12)N1CCN(C/C=C/c2ccccc2)CC1	80.8	i	i	i
O=C(Nc1nnc(-c2ccccc2)o1)c1cc(Cl)sc1Cl	i	i	i	i
COc1ccc(-n2c(-c3ccc(Cl)cc3)c[n+]3c2CCc2ccccc2-3)cc1	100	i	i	i
COc1ccc(C2=NN3C(=O)c4c(ccc(OC)c4OC)C3C2)cc1 (configuration not stated)	60.0	i	i	i
NC(=O)c1ccc(NC(=O)COC(=O)/C=C/c2cn(-c3ccccc3)nc2-c2cccnc2)cc1	51	i	i	i
O=C1CC(C(=O)NC2CCCCC2)C2(CCCCC2)O1 (configuration not stated)	i	i	i	i
O=C(CCCn1c(=O)c2ccccc2n(CC(=O)N2CCN(c3ccccc3)CC2)c1=O)NCc1ccco1	i	i	i	i
Cc1sc(N/N=C/c2cccnc2)nc1-c1ccc(Cl)cc1	i	i	i	i
CCCCCc1nnc(NC(=O)C2COc3ccccc3O2)s1 (configuration not stated)	i	i	i	46
